STAT3 SMM – STAT3 binders, primary screen, biochemical, small molecule microarray, single point, set 2 | His-STAT3 binding, anti-His fluorescence | 17,000 compounds, 0.2% hits | Signal transducer and activator of transcription 3 (Homo sapiens), P40763 | calls only;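 active means compounds whose four printed spots each show fluorescence over background unusually high for their array block, chance value under 7%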
Target sequence (P40763 whole entry, looked up): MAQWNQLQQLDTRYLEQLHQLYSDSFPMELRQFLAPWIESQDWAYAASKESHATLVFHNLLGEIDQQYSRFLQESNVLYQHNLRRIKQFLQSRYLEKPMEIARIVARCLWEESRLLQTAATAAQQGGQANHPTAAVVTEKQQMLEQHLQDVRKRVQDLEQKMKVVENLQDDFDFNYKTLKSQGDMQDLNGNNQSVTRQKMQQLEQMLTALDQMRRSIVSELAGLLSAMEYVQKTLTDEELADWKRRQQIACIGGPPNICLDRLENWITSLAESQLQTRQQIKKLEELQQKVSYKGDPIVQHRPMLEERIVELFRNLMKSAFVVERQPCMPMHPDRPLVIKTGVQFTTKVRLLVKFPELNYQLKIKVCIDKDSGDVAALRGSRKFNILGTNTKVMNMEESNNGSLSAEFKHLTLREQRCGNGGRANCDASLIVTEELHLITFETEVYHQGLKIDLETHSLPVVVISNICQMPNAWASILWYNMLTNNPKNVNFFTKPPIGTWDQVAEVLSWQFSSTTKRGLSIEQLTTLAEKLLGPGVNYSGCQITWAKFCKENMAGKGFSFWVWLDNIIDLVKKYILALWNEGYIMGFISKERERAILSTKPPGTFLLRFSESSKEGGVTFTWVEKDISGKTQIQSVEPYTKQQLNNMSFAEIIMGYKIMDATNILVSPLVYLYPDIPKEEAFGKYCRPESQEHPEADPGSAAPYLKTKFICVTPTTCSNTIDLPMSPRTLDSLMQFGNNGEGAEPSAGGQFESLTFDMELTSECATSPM
Myc binder – binders of human c-Myc, primary screen, biochemical, small molecule microarray, anti-His fluorescence. His-c-Myc binding. 17,000 compounds, 1.5% hits. calls only. AID 624141, 2012. Myc proto-oncogene protein (Homo sapiens), P01106;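 active means spot fluorescence over background with P-value below 7% in all four replicate spots, showing protein binding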;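 further: score is binary with 100 for all four spots passing and 0 otherwise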
p53 PUMA act – mutant p53 pathway re-activators, primary screen, cell-based, SW480, luciferase, single point, HTS. SW480 PUMA-promoter luciferase, p53 mutant reactivation. activation, % at 9.98 µM. 28,000 compounds, 1.5% hits. AID 624151, 2012; in the data active means activation above about 52%
NFkB SMM – binders of NF-kB p50 subunit, primary screen, biochemical, small molecule microarray, anti-His fluorescence; Nuclear factor NF-kappa-B p105 subunit (Homo sapiens), P19838; anti-His fluorescence binding; calls only; 17,000 compounds, 1.3% hits;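 active means spot fluorescence over background significantly raised, with a chance value under 7% in all four replicate spots of the compound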;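 further: probe protein is his-tagged human p50 processed subunit at 1 µg/ml; raw spot fluorescence signals with no normalization applied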
mut p53 SMM – binders of human mutant p53, primary screen, biochemical, small molecule microarray, anti-GST fluorescence. mutant tumor protein p53 (GST-tagged), Homo sapiens. AID 624136, 2012. small molecule microarray binding. calls only. 17,000 compounds, 0.4% hits;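 active means compounds whose four printed spots each glow above background more than chance allows, each with a p-value under 7%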
* hit, by the source's call; i = inactive; . = not tested or not shown; + = active, no number. In the library only some 2.6% were active in any assay of this set; here they are far more common.

SMILES | STAT3 SMM | Myc binder | p53 PUMA act | NFkB SMM | mut p53 SMM
COc1ccc(S(=O)(=O)Nc2cccc3c2O[C@H](CN(C)Cc2ccc(C(F)(F)F)cc2)[C@@H](C)CN([C@@H](C)CO)C3=O)cc1 | i | i | -2 | i | i
O=C(CSc1nnc(-c2ccc(Br)cc2)o1)Nc1ccccc1Cl | . | . | 75* | . | .
O=C(CSc1ncccn1)Nc1ccc(Cl)cc1Cl | i | i | 134* | i | i
C[C@@H]1CCCCO[C@@H](CN(C)C(=O)CCC(F)(F)F)[C@H](C)CN([C@@H](C)CO)C(=O)c2cc(NC(=O)Cc3ccccc3)ccc2O1 | i | i | -21 | i | i
CC(C)NC(=O)N(C)C[C@H]1OCCCC[C@H](C)Oc2ccc(NC(=O)c3ccncc3)cc2C(=O)N([C@@H](C)CO)C[C@@H]1C | i | + | -4 | + | i
CC1(C)Cc2nc3sc4c(=O)n(CC(=O)NCCc5ccccc5)cnc4c3cc2CO1 | . | . | 12 | . | .
C[C@@H]1CN([C@@H](C)CO)C(=O)c2cc(NC(=O)C3CCCCC3)ccc2O[C@@H](C)CCCCO[C@@H]1CN(C)C(=O)C1CCCCC1 | i | + | . | + | i
C[C@H](CO)N1C[C@H](C)[C@H](CN(C)C(=O)Nc2ccc(C(F)(F)F)cc2)Oc2c(NC(=O)NC3CCCCC3)cccc2C1=O | i | i | -19 | i | i
O=C(CSc1nc2ccccc2o1)c1cc2ccccc2oc1=O | . | . | 4 | . | .
Cc1cc(C)c(NC(=O)CSc2nnc(-c3ccncc3)n2-c2ccc(F)cc2)c(C)c1 | . | . | -13 | . | .
CC(=O)c1ccc(NC(=O)Cn2cnc3c(sc4nc5c(cc43)COC(C)(C)C5)c2=O)cc1 | i | i | 73* | i | i
O=C(CSc1ncnc2sc3c(c12)CCC3)Nc1cccc(-c2nc3ccccc3s2)c1 | . | . | 80* | . | .
CC(C)=CCC[C@](C)(O[C@@H]1O[C@H](CO[C@@H]2O[C@@H](CO)[C@H](O)[C@H]2O)[C@@H](O)[C@H](O)[C@H]1O)[C@H]1CC[C@]2(C)C1[C@H](O)CC1[C@@]3(C)CC[C@H](O[C@@H]4O[C@H](CO)[C@@H](O)[C@H](O)[C@H]4O[C@@H]4O[C@H](CO)[C@@H](O)[C@H](O)[C@H]4O)C(C)(C)C3CC[C@]12C (stereo partly specified) | i | + | 9 | + | i
COc1cc2c(cc1NC(=O)CSc1nnnn1C)oc1ccccc12 | . | . | 147* | . | .
C[C@@H]1CCCCO[C@@H](CN(C)C(=O)Nc2ccc(C(F)(F)F)cc2)[C@H](C)CN([C@H](C)CO)C(=O)c2cc(NC(=O)Nc3ccc(F)cc3)ccc2O1 | i | i | . | i | i
Cc1cc(C(F)(F)F)nc(SCC(=O)Nc2ccc(I)cc2)c1C#N | . | . | 14 | . | .
Cc1cc(Cl)ccc1NC(=O)COc1ccc(C(=O)Nc2cc(Cl)ccc2Cl)cc1 | i | i | -14 | i | i
COc1ccc(CC(=O)n2nc(-c3ccc(Cl)cc3)nc2NCc2ccco2)cc1OC | . | . | 110* | . | .
Nc1[nH]nc2nc3ccccc3nc12 | i | i | 64* | i | i
Cc1ccccc1OCC(=O)NC(=S)Nc1ccccc1-c1nc2ccccc2s1 | . | . | 2 | . | .
Cc1ccc(NC(=O)CSc2nnc(-c3ccc(Br)cc3)o2)cc1Cl | . | . | 46 | . | .
CC1(C)CC(=O)c2c(O)cc(OCC(=O)c3ccc(Cl)c(Cl)c3)cc2O1 | . | . | 39 | . | .
O=C1c2ccccc2C(=O)N1CCCc1nc(-c2ccccn2)no1 | . | . | 11 | . | .
Cc1cccc(-c2nc3cc(NC(=O)COc4ccccc4)ccc3o2)c1 | . | . | 33 | . | .
CC1(C)CC(=O)c2c(O)cc(OCC(=O)c3ccccc3)cc2O1 | i | i | 62* | i | i
SMILES | STAT3 SMM | Myc binder | p53 PUMA act | NFkB SMM | mut p53 SMM
CC1CC2(CC(C)(C(=O)CSc3n[nH]c(-c4ccccc4Cl)n3)OC2=O)C(=O)O1 (stereo unspecified) | i | i | 3 | i | i
C[C@@H]1CN([C@H](C)CO)C(=O)c2cccc(NC(=O)Nc3ccc(C(F)(F)F)cc3)c2O[C@H]1CN(C)CC1CC1 | + | i | -13 | i | i
C[C@@H]1O[C@@H](O[C@H]2[C@H](O[C@H]3CC[C@@]4(C)C(CC[C@]5(C)C4C=C[C@]46OC[C@@]7(CCC(C)(C)C[C@H]74)[C@@H](O)C[C@]65C)[C@]3(C)CO)O[C@H](CO)[C@@H](O)[C@@H]2O[C@@H]2O[C@H](CO)[C@@H](O[C@@H]3O[C@@H](C)[C@H](O)[C@@H](O)[C@H]3O)[C@H](O)[C@H]2O)[C@H](O)[C@H](O)[C@H]1O (stereo partly specified) | i | + | -87 | + | i
O=C(O)CCn1nc(-c2ccc(F)cc2)ccc1=O | . | . | 11 | . | .
CCOC(=O)C1CCCCN1Cc1cc(OC)ccc1OC (stereo unspecified) | i | + | -15 | + | i
C[C@H](CO)N1C[C@H](C)[C@H](CN(C)S(=O)(=O)c2ccc(F)cc2)Oc2ccc(NC(=O)Nc3ccccc3)cc2CC1=O | i | i | . | i | i
COc1ccc(-c2cc(=O)c3c(O)c(OC)c(O)c(OC)c3o2)cc1 | i | i | 58* | i | i
Cc1ccccc1OCC(=O)Nc1cccc(C(=O)O)c1 | . | . | -93 | . | .
Cc1ccc2nc(-c3ccc(NC(=O)CS(=O)(=O)Cc4ccccc4)cc3)sc2c1 | . | . | 75* | . | .
CC(C)c1ccc(OCC(=O)Nc2ccccc2C#N)c(Br)c1 | i | i | 130* | i | i
C[C@H]1CCCCO[C@@H](CN(C)Cc2ccccc2)[C@@H](C)CN([C@@H](C)CO)C(=O)c2cc(NC(=O)Nc3ccc4c(c3)OCO4)ccc2O1 | i | i | -29 | i | i
C[C@H]1CN([C@@H](C)CO)C(=O)c2cccc(NC(=O)NC3CCCCC3)c2O[C@@H]1CN(C)S(=O)(=O)c1cccs1 | i | i | 2 | i | i
CCn1cc(CNC(=O)c2cc(-c3cccnc3)nc3ccc(Br)cc23)c(C)n1 | . | . | 0 | . | .
O=c1[nH]nc(-c2ccc(NCCN3CCOCC3)c([N+](=O)[O-])c2)c2ccccc12 | . | . | -15 | . | .
C[C@H]1CCCCO[C@H](CN(C)C(=O)C2CCCCC2)[C@@H](C)CN([C@@H](C)CO)C(=O)c2cc(NS(=O)(=O)c3ccccc3)ccc2O1 | i | + | -7 | + | i
